Source: PubChem BioAssay (Tox21)
Inconclusive results are not listed. Active and inactive are the calls of the source. Unless noted, calls come from the whole dose curve.

Tests used:
[1] = Nuclear factor erythroid 2-related factor 2/antioxidant responsive element (Nrf2/ARE) small molecule agonists: qHTS cell viability counter screen in human keratinocytes (AID 1919968; active = well fitted curve in the direction sought with a large enough effect in the repeat runs; an effect the other way counts as inactive or inconclusive; note: nearly all actives have a fitted effect of over 55% in size)
In short: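 Viability counter-screen: KeratinoSens reporter cells, DMSO-delivered compounds, 23 h at 37 C, CellTiter-Fluor fluorescence.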

[2] = biological target: Gonadotropin-releasing hormone receptor (Homo sapiens) (UniProt P30968); assay: Human gonadotropin-releasing hormone receptor (GnRHR) small molecule agonists, calcium flux assay in GnRHR-HEK293 cells (AID 1920063); note: nearly all actives have a fitted effect of over 35% in size
In short: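 Tox21-format agonist screen using human GnRHR-expressing HEK293 cells and a fluorescent calcium dye; kinetic 3-min fluorescence reading after compound addition, 15-point concentration series run in triplicate.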

[3] = biological target: KiSS-1 receptor (Homo sapiens) (UniProt Q969F8); assay: Human kisspeptin (KISS1R) small molecule agonists, calcium flux assay in KISS1R-HEK293 cells (AID 1920064; active = well fitted curve in the direction sought with a large enough effect in the repeat runs; an effect the other way counts as inactive or inconclusive)
In short: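 Intracellular calcium mobilization in KISS1R-HEK293 cells was recorded by fluorescence (Ex/Em 480/540) for 3 min following compound addition to cells pre-loaded 1 h with calcium dye.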

[4] = G protein-coupled receptor (GPCR) small molecule agonists, calcium flux assay: HEK293 wild type cell line counter screen (AID 1920065)
In short: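 In this agonist-mode screen, ATP is the positive control and DMSO the vehicle. Cells grow 18 h before a 1 h dye incubation at 37 C; signal is taken at Ex/Em 480/540 over 3 min.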

[5] = p53 small molecule agonists, cell-based qHTS assay with human liver microsomes (AID 1963577)
In short: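 Fluorescence of the beta-lactamase reporter in p53RE-bla cells, detected with LiveBLAzer substrate (2 h, room temperature, dark), served as the read-out after 16 h compound exposure at 37 C with human liver microsomes and NADPH, each 0.5 mg/mL final.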

[6] = p53 small molecule agonists, cell-based qHTS assay with rat liver microsomes (AID 1963578)
In short: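 Cells carrying a p53 response element–beta-lactamase reporter were plated and rested 5 h, then dosed with compound in DMSO plus rat liver microsomes and NADPH, each at 0.5 mg/mL final. After 16 h at 37 C, LiveBLAzer substrate was added for 2 h.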

[7] = p53 small molecule agonists, cell-based qHTS assay with human liver microsomes: qHTS cell viability counter screen (AID 1963579); note: nearly all actives have a fitted effect of over 45% in size
In short: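 Cytotoxicity counter screen: p53RE-bla, 4,000 cells/well; 5 h settle, 37 C/5% CO2; cpd + HLM 0.5 mg/mL + NADPH 0.5 mg/mL (final); 16 h, 37 C; CellTiter-Glo, 30 min RT, luminescence.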

[8] = p53 small molecule agonists, cell-based qHTS assay with rat liver microsomes: qHTS cell viability counter screen (AID 1963580); note: nearly all actives have a fitted effect of over 45% in size
In short: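 Viability is assessed in parallel with the p53 reporter read: HCT-116 p53RE-bla cells receive compounds plus rat microsomes and NADPH (0.5 mg/mL final apiece), incubate 16 h at 37 C, and then CellTiter-Glo luminescence is recorded.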

[9] = p53 small molecule agonists, cell-based qHTS assay (AID 1963582; active = well fitted activation curve with a large enough effect in the signal ratio in the repeat runs, not every such curve was filed as active; the % refers to the signal ratio)
In short: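 Agonist activity was scored from beta-lactamase FRET fluorescence in p53RE-bla cells treated 16 h at 37 C with compounds in DMSO, substrate incubation being 2 h at room temperature.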

[10] = cAMP Responsive Elements (CRE) small molecule agonists, cell-based qHTS assay (AID 1963590)
In short: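 FRET-based beta-lactamase readout (LiveBLAzer B/G, 2 h RT) quantified CRE activation in HEK 293T CRE-bla cells after 3 h treatment with DMSO-dissolved compounds.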

[11] = cAMP Responsive Elements (CRE) small molecule antagonists, cell-based qHTS assay (AID 1963591; active = well fitted inhibition curve with a large enough effect in the signal ratio in the repeat runs, not every such curve was filed as active; the % refers to the signal ratio)
In short: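 qHTS in CRE-bla HEK 293T cells: compound in DMSO, then 0.25 uM NKH477 (final), 3 h at 37 °C/5% CO2; beta-lactamase FRET read-out after 2 h substrate incubation.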

[12] = biological target: Beta-2 adrenergic receptor (Homo sapiens) (UniProt P07550); assay: Adrenergic beta2 receptor (ADRB2) small molecule antagonists, cell-based qHTS assay (AID 1963592); note: series mostly up to about 92 µM; nearly all actives have a fitted effect of over 50% in size
In short: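 Cells (CHO, stable ADRB2 overexpression) incubated 18-20hr at 37C; compounds added from DMSO; agonist mix (1nM isoproterenol, 100uM IBMX, 25uM Ro-20-1724) added; 0.5hr RT; d2-cAMP and anti-cAMP-cryptate added; 1hr RT; 665/615 nm read.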

[13] = biological target: Beta-2 adrenergic receptor (Homo sapiens) (UniProt P07550); assay: Adrenergic beta2 receptor (ADRB2) small molecule agonists, cell-based qHTS assay (AID 1963593);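 note: CHO cells stably overexpressing human ADRB2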
In short: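 CHO cells stably over-expressing ADRB2 were plated overnight at 37C, then dosed with compounds plus a stimulation mix containing 100uM IBMX and 25uM Ro-20-1724 for 0.5hr at room temperature. cAMP was measured by HTRF competition, 1hr.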

[14] = biological target: D(2) dopamine receptor (Homo sapiens) (UniProt P14416); assay: Dopamine D2 receptor (DRD2) small molecule agonists, cell-based qHTS assay (AID 1963594); note: nearly all actives have a fitted effect of over 35% in size
In short: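 HEK293 cells stably expressing human DRD2, pre-treated with PDE inhibitor Ro20-1724 (0.1 mM final) and compound 10 min at room temperature, then stimulated with NKH477 (200nM […]) for 30 min. cAMP read by HTRF (665/620 nm).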

[15] = biological target: D(2) dopamine receptor (Homo sapiens) (UniProt P14416); assay: Dopamine D2 receptor (DRD2) small molecule antagonists, cell-based qHTS assay (AID 1963595; active = well fitted inhibition curve with a large enough effect in the signal ratio in the repeat runs, with a control signal flat; the % refers to the signal ratio)
In short: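 HTRF cAMP read-out at 665 and 620 nm emission (340 nm excitation). Antagonist mode: compounds were tested against 12 nM quinpirole in DRD2-HEK293 cells, with 200 nM NKH477 raising cAMP and 0.1 mM Ro20-1724 blocking its breakdown.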

[16] = p53 small molecule agonists, cell-based qHTS assay: qHTS cell viability counter screen (AID 1963581); note: nearly all actives have a fitted effect of over 45% in size
In short: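 Compounds are pinned onto HCT-116 p53RE-bla cells and left 16 h at 37 C. Following the reporter FRET read, ATP is quantified by CellTiter-Glo luminescence after 30 min at room temperature.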

[17] = biological target: 5-hydroxytryptamine receptor 2A (Homo sapiens) (UniProt P28223); assay: 5-hydroxytryptamine receptor 2A (HTR2A) small molecule antagonists, cell-based qHTS assay (AID 1963586); note: nearly all actives have a fitted effect of over 45% in size
In short: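 Antagonist-mode intracellular calcium assay: DOI (4 nM) added after 5 min compound pre-incubation at room temperature to dye-loaded HTR2A-CHO cells. Fluorescence followed for 3 min, sampled every second.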

[18] = biological target: 5-hydroxytryptamine receptor 2A (Homo sapiens) (UniProt P28223); assay: 5-hydroxytryptamine receptor 2A (HTR2A) small molecule agonists, cell-based qHTS assay (AID 1963587); note: nearly all actives have a fitted effect of over 30% in size
In short: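 CHO cells stably expressing human HTR2A, plated 18 h, loaded with calcium dye 1 h at 37 C. Agonist mode: compounds added and intracellular calcium fluorescence recorded kinetically for 2 min at 1 sec intervals.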

[19] = biological target: Muscarinic acetylcholine receptor M1 (Homo sapiens) (UniProt P11229); assay: Cholinergic receptor muscarinic 1 (CHRM1) small molecule antagonists, cell-based qHTS assay (AID 1963588); note: nearly all actives have a fitted effect of over 40% in size
In short: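 CHRM1-CHO calcium-flux assay, antagonist mode. Cells were seeded 18 h, dye-loaded 1 h at 37 C and given compound for 5 min at RT, then acetylcholine was added at 50nM. FDSS fluorescence was read 3 min; 15 concentrations, three runs.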

[20] = biological target: Muscarinic acetylcholine receptor M1 (Homo sapiens) (UniProt P11229); assay: Cholinergic receptor muscarinic 1 (CHRM1) small molecule agonists, cell-based qHTS assay (AID 1963589); note: nearly all actives have a fitted effect of over 35% in size
In short: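 Stable CHRM1-CHO cells (human receptor) were incubated 18 h, dye-loaded for 1 h at 37 C and exposed to test compounds for agonist activity, with calcium-dependent fluorescence followed kinetically.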

Measured: Potency

5-hydroxytryptamine receptor 2A (Homo sapiens), sequence (P28223 whole entry, looked up): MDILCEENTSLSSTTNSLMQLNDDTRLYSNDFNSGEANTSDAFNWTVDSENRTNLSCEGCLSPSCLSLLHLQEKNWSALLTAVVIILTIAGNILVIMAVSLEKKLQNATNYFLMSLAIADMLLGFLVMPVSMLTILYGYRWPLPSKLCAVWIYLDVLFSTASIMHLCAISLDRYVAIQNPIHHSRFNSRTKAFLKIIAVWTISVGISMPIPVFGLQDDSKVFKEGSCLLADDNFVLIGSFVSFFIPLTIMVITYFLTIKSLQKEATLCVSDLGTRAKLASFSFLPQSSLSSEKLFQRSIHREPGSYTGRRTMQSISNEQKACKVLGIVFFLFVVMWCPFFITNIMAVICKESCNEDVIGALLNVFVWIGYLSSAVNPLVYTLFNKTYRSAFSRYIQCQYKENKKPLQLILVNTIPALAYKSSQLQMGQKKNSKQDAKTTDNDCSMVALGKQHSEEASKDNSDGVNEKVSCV
Gonadotropin-releasing hormone receptor (Homo sapiens), sequence (P30968 whole entry, looked up): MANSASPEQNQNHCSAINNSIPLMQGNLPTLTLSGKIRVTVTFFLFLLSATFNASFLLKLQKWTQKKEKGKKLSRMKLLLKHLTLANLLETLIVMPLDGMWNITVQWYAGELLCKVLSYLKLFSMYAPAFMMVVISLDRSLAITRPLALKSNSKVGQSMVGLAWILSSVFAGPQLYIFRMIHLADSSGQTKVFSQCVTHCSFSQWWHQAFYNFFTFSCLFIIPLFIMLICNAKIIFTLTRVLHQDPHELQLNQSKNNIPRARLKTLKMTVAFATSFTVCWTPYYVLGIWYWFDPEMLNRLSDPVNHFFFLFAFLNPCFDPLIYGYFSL
Muscarinic acetylcholine receptor M1 (Homo sapiens), sequence (P11229 whole entry, looked up): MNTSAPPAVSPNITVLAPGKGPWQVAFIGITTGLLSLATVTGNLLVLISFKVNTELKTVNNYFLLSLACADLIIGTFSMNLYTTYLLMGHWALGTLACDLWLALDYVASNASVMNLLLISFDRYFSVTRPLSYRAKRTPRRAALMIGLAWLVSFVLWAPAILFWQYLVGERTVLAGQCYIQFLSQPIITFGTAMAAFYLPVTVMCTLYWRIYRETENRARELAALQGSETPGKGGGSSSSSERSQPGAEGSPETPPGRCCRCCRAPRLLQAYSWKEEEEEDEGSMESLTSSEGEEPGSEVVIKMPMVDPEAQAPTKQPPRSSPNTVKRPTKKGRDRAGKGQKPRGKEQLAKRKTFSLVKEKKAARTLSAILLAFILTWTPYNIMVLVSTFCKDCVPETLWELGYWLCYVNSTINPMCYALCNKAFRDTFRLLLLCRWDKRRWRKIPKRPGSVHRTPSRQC
KiSS-1 receptor (Homo sapiens), sequence (Q969F8 whole entry, looked up): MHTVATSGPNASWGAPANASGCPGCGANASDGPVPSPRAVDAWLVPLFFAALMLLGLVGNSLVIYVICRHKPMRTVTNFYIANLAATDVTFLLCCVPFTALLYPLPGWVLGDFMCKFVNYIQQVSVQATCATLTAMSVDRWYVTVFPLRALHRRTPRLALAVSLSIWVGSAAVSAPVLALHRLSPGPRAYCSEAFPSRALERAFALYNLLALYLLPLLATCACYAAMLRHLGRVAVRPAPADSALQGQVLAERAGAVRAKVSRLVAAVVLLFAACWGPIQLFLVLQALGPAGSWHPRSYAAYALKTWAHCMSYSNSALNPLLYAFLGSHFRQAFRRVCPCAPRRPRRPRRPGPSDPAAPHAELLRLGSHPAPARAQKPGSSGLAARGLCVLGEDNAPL
D(2) dopamine receptor (Homo sapiens), sequence (P14416 whole entry, looked up): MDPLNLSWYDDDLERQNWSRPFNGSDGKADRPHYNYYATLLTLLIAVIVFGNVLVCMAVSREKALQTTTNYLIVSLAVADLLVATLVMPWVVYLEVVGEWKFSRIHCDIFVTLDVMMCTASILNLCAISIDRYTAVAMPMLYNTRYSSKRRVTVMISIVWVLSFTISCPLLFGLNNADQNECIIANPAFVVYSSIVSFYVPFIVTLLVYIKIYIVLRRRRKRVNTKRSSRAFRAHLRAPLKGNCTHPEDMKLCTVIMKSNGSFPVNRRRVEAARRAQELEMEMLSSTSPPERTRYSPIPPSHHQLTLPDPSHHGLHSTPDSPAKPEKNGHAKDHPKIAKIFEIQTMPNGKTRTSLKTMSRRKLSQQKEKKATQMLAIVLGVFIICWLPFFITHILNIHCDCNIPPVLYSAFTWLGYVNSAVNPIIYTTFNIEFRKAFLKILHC
Beta-2 adrenergic receptor (Homo sapiens), sequence (P07550 whole entry, looked up): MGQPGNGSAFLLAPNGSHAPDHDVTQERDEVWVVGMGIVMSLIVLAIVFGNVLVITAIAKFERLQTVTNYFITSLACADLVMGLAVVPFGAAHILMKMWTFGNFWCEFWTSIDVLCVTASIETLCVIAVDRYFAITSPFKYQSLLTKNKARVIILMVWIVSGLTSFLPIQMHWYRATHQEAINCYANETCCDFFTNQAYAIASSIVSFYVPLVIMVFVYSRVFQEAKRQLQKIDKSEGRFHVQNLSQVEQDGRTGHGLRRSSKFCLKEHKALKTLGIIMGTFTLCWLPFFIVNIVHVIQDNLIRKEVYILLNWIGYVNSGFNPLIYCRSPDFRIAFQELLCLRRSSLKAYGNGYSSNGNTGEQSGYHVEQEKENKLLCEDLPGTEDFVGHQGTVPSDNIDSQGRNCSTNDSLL

CC(C)=CCCC(C)CC=O (stereo not drawn)
inactive: [1] | [2] | [3] | [4] | [5] | [6] | [7] | [8] | [9] | [10] | [11] | [12] | [13] | [14] | [15]

Clc1ccc2c(c1)Nc1ccccc1S2
inactive: [1] | [2] | [3] | [4] | [5] | [6] | [7] | [16] | [9] | [17] | [18] | [19] | [20] | [12] | [14] | [15]

CC(C)(C)NC[C@H](O)COc1nsnc1N1CCOCC1
inactive: [1] | [2] | [3] | [4] | [5] | [6] | [7] | [8] | [16] | [9] | [10] | [11] | [14]

CCCCCC/C(C=O)=C\c1ccccc1
inactive: [1] | [2] | [3] | [4] | [7] | [8] | [16] | [17] | [18] | [19] | [20] | [10] | [12] | [13] | [15]

CC1COc2ccccc2N1 (stereo not drawn)
inactive: [1] | [2] | [3] | [4] | [5] | [6] | [8] | [16] | [9] | [18] | [19] | [20] | [10] | [11] | [12] | [13] | [14] | [15]

C=C(C)[C@@H]1CCC2=CCC[C@@H](C)[C@]2(C)C1
inactive: [1] | [2] | [3] | [4] | [5] | [6] | [7] | [8] | [16] | [17] | [18] | [19] | [20] | [10] | [11] | [12] | [13] | [14] | [15]

CCOC(=O)CC(C)=O
inactive: [1] | [2] | [3] | [4] | [7] | [8] | [16] | [17] | [18] | [19] | [20] | [10] | [11] | [12] | [14] | [15]

Cc1ccc(C(C)(C)O)cc1
inactive: [1] | [2] | [3] | [4] | [5] | [7] | [8] | [16] | [17] | [18] | [19] | [20] | [10] | [12] | [14] | [15]
